# From article PMC7862700, “An all-to-all approach to the identification of sequence-specific readers for epigenetic DNA modifications on cytosine”
# Tests used:
# Assay in all cases: DAPPL (digital affinity profiling via proximity ligation, sequencing); 10 mM Tris-HCl pH 7.5, 50 mM NaCl, 1 mM DTT, 4% glycerol, room temperature, 30 min; GST-TFs on glutathione beads, 16-mer random dsDNA library, 0.1% formaldehyde crosslink after washing; high values mean tight binding
# [1] = target: T1, FEV (Homo sapiens, UniProt Q99581 1-238); settings: protein: recombinant; tags: N-terminal GST; dsDNA, one strand shown
# T1 sequence: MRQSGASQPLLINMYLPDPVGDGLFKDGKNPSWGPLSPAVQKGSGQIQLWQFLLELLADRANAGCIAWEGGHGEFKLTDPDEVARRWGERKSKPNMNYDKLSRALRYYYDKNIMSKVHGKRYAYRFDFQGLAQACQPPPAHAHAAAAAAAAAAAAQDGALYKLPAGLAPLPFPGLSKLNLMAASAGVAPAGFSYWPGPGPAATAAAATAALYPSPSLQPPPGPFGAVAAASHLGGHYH
# How it was run: (§1)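 Yeast served to express human transcription factors as GST fusions, which were then captured on glutathione beads and labelled with DNA barcodes. Pooled with a tag-only sample, they were incubated with 200 nmole of a 16-mer random double-stranded DNA library for 30 min at room temperature in Tris/NaCl/DTT/glycerol buffer, washed, crosslinked with 0.1% formaldehyde, ligated by proximity, amplified by PCR and sequenced. Dividing each hexamer's read frequency for a factor by its frequency for the tag-only sample gives the binding signal.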
# [2] = target: ETV5 (Homo sapiens, UniProt P41161 1-510); settings: protein: recombinant; tags: N-terminal GST; dsDNA, one strand shown
# How it was run: as §1
# [3] = target: HSF1 (Homo sapiens, UniProt Q00613 1-529); settings: protein: recombinant; tags: N-terminal GST; chain copies: 3; dsDNA, one strand shown
# How it was run: as §1
# [4] = target: T2, SPIC (Homo sapiens, UniProt Q8N5J4 1-248); settings: protein: recombinant; tags: N-terminal GST; dsDNA, one strand shown
# T2 sequence: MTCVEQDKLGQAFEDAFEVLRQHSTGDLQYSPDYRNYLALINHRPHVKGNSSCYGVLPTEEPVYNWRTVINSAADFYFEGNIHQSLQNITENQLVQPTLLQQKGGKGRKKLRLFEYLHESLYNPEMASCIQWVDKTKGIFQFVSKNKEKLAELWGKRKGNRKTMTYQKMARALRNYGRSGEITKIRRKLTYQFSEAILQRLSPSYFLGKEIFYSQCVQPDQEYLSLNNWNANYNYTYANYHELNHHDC
# How it was run: as §1
# [5] = target: ELF4 (Homo sapiens, UniProt Q99607 1-663); settings: protein: recombinant; tags: N-terminal GST; dsDNA, one strand shown
# How it was run: as §1
# [6] = target: T3, ELK4 (Homo sapiens, UniProt P28324-2 1-405); settings: protein: recombinant; tags: N-terminal GST; dsDNA, one strand shown
# T3 sequence: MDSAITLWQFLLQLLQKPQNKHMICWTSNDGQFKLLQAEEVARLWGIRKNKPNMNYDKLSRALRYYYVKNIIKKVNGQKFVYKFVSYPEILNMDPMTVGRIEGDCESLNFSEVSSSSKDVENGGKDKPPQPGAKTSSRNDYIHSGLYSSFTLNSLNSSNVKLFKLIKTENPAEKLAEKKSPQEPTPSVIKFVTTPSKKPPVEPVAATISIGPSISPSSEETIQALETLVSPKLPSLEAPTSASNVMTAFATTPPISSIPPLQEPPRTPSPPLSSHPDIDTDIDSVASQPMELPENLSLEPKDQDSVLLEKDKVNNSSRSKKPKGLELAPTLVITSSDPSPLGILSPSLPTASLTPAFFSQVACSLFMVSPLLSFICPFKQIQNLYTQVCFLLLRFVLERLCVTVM
# How it was run: as §1
# [7] = target: T4, ETV2 (Homo sapiens, UniProt O00321 1-342); settings: protein: recombinant; tags: N-terminal GST; dsDNA, one strand shown
# T4 sequence: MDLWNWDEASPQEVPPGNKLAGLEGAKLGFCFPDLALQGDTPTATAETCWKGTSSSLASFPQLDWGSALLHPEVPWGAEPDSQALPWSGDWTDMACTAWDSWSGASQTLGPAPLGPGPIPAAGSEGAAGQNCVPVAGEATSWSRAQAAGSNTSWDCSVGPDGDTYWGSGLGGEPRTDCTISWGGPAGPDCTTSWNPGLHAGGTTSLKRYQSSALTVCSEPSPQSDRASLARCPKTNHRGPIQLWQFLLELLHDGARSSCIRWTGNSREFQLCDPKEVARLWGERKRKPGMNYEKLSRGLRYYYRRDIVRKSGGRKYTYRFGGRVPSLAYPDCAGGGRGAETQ
# How it was run: as §1
# [8] = target: T5, ELF3 (Homo sapiens, UniProt P78545 1-371); settings: protein: recombinant; tags: N-terminal GST; dsDNA, one strand shown
# T5 sequence: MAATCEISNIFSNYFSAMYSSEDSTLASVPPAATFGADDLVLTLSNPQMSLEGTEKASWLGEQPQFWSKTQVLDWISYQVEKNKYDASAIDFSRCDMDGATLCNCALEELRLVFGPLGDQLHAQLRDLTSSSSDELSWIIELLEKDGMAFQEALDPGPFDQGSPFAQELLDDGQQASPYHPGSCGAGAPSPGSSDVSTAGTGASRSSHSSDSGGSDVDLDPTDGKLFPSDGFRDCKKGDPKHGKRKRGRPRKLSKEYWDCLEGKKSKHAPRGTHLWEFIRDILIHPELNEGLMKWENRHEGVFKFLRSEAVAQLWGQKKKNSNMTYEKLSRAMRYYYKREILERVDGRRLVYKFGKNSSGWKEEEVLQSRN
# How it was run: as §1
# [9] = target: CRX (Homo sapiens, UniProt O43186 1-299); settings: protein: recombinant; tags: N-terminal GST; dsDNA, one strand shown
# How it was run: as §1
# [10] = target: ETV1 (Homo sapiens, UniProt P50549 1-477); settings: protein: recombinant; tags: N-terminal GST; dsDNA, one strand shown
# How it was run: as §1
# [11] = target: T6, ERF (Homo sapiens, UniProt P50548 1-548); settings: protein: recombinant; tags: N-terminal GST; dsDNA, one strand shown
# T6 sequence: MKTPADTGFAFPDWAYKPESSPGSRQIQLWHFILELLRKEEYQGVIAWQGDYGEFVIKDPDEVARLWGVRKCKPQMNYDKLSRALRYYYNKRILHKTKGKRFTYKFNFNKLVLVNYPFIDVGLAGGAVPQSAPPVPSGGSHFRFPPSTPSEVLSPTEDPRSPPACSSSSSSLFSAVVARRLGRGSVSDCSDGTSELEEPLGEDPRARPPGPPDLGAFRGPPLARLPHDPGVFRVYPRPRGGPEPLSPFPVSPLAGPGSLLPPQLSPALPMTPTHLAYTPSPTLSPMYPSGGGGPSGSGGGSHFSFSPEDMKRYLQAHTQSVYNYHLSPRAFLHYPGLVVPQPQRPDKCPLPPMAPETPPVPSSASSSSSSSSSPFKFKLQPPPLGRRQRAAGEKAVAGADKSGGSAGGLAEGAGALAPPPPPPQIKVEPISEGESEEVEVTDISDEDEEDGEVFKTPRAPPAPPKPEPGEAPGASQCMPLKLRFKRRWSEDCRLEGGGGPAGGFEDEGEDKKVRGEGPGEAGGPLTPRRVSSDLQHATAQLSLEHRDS
# How it was run: as §1
# [12] = target: T7, ETV3L (Homo sapiens, UniProt Q6ZN32 1-361); settings: protein: recombinant; tags: N-terminal GST; dsDNA, one strand shown
# T7 sequence: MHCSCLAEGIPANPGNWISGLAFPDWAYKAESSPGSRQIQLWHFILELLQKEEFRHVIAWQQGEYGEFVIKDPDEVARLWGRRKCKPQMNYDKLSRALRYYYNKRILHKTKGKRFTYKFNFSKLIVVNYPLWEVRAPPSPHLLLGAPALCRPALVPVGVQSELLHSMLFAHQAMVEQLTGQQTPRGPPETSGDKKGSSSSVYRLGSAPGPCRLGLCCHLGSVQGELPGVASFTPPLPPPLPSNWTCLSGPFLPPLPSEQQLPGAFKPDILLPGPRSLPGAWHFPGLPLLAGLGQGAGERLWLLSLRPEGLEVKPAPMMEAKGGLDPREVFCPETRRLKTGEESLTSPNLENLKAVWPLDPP
# How it was run: as §1
# [13] = target: T8, ETS2 (Homo sapiens, UniProt P15036 1-469); settings: protein: recombinant; tags: N-terminal GST; dsDNA, one strand shown
# T8 sequence: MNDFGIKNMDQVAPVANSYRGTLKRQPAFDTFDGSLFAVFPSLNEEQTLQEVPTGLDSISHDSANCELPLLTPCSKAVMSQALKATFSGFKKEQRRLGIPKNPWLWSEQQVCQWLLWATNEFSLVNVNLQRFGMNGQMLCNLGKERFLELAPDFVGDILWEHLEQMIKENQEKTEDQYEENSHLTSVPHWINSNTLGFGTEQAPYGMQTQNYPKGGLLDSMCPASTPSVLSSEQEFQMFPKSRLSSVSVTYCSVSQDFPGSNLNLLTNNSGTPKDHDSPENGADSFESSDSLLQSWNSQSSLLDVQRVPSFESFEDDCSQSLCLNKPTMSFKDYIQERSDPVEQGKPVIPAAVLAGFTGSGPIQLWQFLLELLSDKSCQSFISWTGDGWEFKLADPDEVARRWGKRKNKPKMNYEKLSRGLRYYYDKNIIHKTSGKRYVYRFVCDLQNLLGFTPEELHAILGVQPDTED
# How it was run: as §1
# [14] = target: T9, SPDEF (Homo sapiens, UniProt O95238 1-335); settings: protein: recombinant; tags: N-terminal GST; dsDNA, one strand shown
# T9 sequence: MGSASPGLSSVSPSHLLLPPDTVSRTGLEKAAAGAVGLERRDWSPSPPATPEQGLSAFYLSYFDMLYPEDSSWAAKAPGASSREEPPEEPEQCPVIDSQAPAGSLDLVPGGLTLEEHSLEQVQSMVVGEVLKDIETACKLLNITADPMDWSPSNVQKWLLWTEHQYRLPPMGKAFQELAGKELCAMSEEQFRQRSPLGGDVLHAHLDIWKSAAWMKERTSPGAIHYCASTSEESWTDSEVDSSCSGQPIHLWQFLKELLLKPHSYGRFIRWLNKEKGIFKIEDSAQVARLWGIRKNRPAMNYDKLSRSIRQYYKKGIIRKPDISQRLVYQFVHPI
# How it was run: as §1
# [15] = target: T10, ETV7 (Homo sapiens, UniProt Q9Y603 1-341); settings: protein: recombinant; tags: N-terminal GST; dsDNA, one strand shown
# T10 sequence: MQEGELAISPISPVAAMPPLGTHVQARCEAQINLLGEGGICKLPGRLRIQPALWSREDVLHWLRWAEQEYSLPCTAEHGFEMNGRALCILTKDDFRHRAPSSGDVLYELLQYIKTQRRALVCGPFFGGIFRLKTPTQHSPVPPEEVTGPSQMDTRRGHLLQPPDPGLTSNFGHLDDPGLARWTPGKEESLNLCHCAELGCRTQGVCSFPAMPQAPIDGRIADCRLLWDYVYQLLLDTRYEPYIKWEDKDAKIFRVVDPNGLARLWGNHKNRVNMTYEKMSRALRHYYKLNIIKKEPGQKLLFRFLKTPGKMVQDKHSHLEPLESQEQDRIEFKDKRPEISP
# How it was run: as §1
# [16] = target: T11, ELF5 (Homo sapiens, UniProt Q9UKW6-2 1-255); settings: protein: recombinant; tags: N-terminal GST; dsDNA, one strand shown
# T11 sequence: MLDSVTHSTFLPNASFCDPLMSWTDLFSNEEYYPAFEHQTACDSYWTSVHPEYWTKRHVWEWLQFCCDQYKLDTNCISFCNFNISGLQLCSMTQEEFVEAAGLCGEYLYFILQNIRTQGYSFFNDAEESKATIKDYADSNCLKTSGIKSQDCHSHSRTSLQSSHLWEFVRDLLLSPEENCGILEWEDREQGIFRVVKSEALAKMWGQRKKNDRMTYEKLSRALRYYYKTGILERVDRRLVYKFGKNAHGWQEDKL
# How it was run: as §1
# [17] = target: T12, ETV3 (Homo sapiens, UniProt P41162-2 1-143); settings: protein: recombinant; tags: N-terminal GST; dsDNA, one strand shown
# T12 sequence: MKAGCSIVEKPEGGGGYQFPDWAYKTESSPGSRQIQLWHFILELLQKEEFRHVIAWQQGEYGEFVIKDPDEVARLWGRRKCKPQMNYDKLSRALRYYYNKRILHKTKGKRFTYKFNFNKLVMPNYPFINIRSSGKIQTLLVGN
# How it was run: as §1
# [18] = target: ETV6 (Homo sapiens, UniProt P41212 1-452); settings: protein: recombinant; tags: N-terminal GST; dsDNA, one strand shown
# How it was run: as §1
# Sequence of ETV6 (P41212 whole entry): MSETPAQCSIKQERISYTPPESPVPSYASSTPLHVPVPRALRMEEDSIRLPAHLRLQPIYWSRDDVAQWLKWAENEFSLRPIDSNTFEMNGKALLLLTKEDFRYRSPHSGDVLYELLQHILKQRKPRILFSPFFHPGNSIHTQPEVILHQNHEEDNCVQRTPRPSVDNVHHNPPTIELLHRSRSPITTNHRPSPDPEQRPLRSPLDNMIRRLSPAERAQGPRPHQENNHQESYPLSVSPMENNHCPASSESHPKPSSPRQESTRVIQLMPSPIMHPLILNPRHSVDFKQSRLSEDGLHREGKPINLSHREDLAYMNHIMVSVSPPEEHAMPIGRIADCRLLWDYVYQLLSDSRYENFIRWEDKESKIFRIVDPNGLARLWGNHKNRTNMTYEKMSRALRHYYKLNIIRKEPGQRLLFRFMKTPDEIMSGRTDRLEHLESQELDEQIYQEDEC
# Sequence of ETV5 (P41161 whole entry): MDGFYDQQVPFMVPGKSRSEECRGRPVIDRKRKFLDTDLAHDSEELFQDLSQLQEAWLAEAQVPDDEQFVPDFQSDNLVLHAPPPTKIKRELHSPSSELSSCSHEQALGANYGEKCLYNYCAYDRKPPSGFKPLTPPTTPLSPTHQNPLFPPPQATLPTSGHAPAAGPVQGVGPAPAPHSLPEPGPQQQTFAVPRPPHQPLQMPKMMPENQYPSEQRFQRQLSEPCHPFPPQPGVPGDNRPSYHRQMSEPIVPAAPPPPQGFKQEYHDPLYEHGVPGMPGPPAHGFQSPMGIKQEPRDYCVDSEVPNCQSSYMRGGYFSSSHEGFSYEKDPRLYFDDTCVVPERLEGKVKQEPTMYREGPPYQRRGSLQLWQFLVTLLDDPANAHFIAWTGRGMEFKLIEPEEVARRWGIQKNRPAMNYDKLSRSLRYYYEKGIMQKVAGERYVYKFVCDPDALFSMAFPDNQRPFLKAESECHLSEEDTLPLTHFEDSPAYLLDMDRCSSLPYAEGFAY
# Sequence of HSF1 (Q00613 whole entry): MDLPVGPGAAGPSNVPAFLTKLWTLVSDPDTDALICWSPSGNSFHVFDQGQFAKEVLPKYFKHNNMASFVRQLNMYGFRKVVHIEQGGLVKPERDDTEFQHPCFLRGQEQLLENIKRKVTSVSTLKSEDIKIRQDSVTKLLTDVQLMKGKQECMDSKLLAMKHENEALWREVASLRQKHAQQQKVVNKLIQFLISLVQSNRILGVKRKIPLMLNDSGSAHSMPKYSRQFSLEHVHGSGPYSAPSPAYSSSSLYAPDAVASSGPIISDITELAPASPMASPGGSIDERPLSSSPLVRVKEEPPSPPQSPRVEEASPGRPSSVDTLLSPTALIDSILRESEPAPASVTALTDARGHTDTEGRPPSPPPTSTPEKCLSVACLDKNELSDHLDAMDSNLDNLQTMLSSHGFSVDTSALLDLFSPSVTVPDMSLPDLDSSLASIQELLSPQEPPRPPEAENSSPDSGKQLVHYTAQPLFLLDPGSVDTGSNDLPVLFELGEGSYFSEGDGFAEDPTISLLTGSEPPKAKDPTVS
# Sequence of CRX (O43186 whole entry): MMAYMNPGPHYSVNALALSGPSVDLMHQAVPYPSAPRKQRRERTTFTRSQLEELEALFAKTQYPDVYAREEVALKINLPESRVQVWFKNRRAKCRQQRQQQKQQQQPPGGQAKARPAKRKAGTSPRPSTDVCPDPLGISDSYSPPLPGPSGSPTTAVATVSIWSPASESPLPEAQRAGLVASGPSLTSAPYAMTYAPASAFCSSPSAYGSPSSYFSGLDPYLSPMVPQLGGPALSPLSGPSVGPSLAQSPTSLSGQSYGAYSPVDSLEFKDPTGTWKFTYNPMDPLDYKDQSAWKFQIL
# Sequence of ELF4 (Q99607 whole entry): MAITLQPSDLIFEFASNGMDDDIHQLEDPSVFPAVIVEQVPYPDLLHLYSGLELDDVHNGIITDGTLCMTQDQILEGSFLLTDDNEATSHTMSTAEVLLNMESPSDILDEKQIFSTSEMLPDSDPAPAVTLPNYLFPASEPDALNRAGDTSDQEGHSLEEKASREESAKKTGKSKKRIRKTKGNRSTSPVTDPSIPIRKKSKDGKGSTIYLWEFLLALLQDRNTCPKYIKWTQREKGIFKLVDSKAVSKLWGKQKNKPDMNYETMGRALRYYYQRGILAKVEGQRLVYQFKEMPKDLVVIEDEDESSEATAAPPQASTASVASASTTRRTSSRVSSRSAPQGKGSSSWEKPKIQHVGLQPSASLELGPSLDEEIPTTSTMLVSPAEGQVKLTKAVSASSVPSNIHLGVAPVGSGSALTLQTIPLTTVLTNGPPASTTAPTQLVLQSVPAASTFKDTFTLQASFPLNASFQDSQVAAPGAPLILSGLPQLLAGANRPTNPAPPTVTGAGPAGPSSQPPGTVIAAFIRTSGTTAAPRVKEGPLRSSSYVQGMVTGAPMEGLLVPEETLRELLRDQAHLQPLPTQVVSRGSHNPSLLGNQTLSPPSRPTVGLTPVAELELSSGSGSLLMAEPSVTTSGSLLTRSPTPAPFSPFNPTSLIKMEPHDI
# Sequence of ETV1 (P50549 whole entry): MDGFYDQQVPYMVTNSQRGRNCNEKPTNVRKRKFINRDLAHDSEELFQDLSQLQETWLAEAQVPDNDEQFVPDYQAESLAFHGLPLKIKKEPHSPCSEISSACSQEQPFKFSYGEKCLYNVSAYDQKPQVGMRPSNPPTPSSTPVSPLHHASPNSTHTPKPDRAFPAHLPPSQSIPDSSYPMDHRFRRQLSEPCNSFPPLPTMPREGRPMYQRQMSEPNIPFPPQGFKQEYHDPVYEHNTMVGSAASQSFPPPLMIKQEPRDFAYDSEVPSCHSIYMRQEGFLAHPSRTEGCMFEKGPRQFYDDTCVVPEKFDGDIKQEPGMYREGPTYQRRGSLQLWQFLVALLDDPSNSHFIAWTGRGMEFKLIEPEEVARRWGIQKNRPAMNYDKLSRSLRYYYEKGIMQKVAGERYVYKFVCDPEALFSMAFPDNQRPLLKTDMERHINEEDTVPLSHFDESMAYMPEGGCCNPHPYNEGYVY
sequence,measurement,setting,value
CTCGCA,binding signal,[1],"1.32 fold enrichment (6-mer frequency, TF over GST control)"
same,binding signal,[2],"1.19 fold enrichment (6-mer frequency, TF over GST control)"
same,binding signal,[3],"1.61 fold enrichment (6-mer frequency, TF over GST control)"
same,binding signal,[4],"1.43 fold enrichment (6-mer frequency, TF over GST control)"
same,binding signal,[5],"1.26 fold enrichment (6-mer frequency, TF over GST control)"
same,binding signal,[6],"1.29 fold enrichment (6-mer frequency, TF over GST control)"
same,binding signal,[7],"1.34 fold enrichment (6-mer frequency, TF over GST control)"
same,binding signal,[8],"1.26 fold enrichment (6-mer frequency, TF over GST control)"
same,binding signal,[9],"1.2 fold enrichment (6-mer frequency, TF over GST control)"
same,binding signal,[10],"1.26 fold enrichment (6-mer frequency, TF over GST control)"
same,binding signal,[11],"1.26 fold enrichment (6-mer frequency, TF over GST control)"
same,binding signal,[12],"1.3 fold enrichment (6-mer frequency, TF over GST control)"
same,binding signal,[13],"1.35 fold enrichment (6-mer frequency, TF over GST control)"
same,binding signal,[14],"1.2 fold enrichment (6-mer frequency, TF over GST control)"
same,binding signal,[15],"1.23 fold enrichment (6-mer frequency, TF over GST control)"
same,binding signal,[16],"1.15 fold enrichment (6-mer frequency, TF over GST control)"
same,binding signal,[17],"1.34 fold enrichment (6-mer frequency, TF over GST control)"
same,binding signal,[18],"1.19 fold enrichment (6-mer frequency, TF over GST control)"
